Results on ten compounds are retold here after PubChem BioAssay (NCI).

This is part of a sample that, as a whole, favours compounds with a hit. Of some 79,000 tested, about 15% had one in any assay. Values without a mark were called inactive. Active and inactive are the calls of the source. Rule as the data show it: active = growth inhibition above about 70%; inactive = the rest.

A short description of assay [1]: NCI Yeast Anticancer Drug Screen. Data for the rad50 strain (AID 155).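 Also: 0% = growth of vehicle-only cultures of the same strain.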 Particulars: S. cerevisiae rad50 strain growth inhibition, active compounds read high. Put shortly: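 Genetically altered yeast (DNA repair pathway); compound treatment; growth inhibition vs vehicle ctrl.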
The nature of assay [2]: NCI Yeast Anticancer Drug Screen. Data for the mec2-1 strain (AID 157). The note with it: S. cerevisiae mec2-1 strain, active compounds read high. Put shortly: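 Growth inhibition is read against vehicle-treated controls after compound exposure of the mec2-1 yeast strain, which is defective in DNA damage repair or cell cycle control.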
Assay [3] is described as follows: NCI Yeast Anticancer Drug Screen. Data for the sgs1 mgt1 strain (AID 161).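 Also: 0% = growth of cultures given vehicle only.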 Particulars: S. cerevisiae sgs1 mgt1 strain, active compounds read high. Put shortly:
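Percent growth inhibition was derived by comparing compound-exposed mutant yeast with vehicle-exposed cultures. The strain carries alterations in DNA damage repair.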

The nature of assay [4]: NCI Yeast Anticancer Drug Screen. Data for the cln2 rad14 strain (AID 165).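 Also: 0% = growth equal to vehicle treated cultures.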 Particulars: S. cerevisiae cln2 rad14 strain, active compounds read high. Put shortly: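 Growth inhibition, relative to vehicle-treated controls, is the read-out. The test organism is a yeast strain with defined genetic alterations, cln2 rad14.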
The nature of assay [5]: NCI Yeast Anticancer Drug Screen. Data for the bub3 strain (AID 167). Particulars: S. cerevisiae bub3 mutant strain, active compounds read high. Put shortly:
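Yeast carrying a defined mutation is treated with each compound, and growth is compared with that of vehicle-exposed cells to give inhibition.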

The nature of assay [6]: NCI Yeast Anticancer Drug Screen. Data for the mlh1 rad18 strain (AID 175). Particulars: S. cerevisiae mlh1 rad18 strain growth inhibition, active compounds read high. Put shortly:
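Cells of a genetically altered yeast strain, deficient in DNA damage repair, were treated with compound. Their growth was then compared with that of vehicle-treated cultures to give inhibition.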

[7] abbreviates: at 5.0 µM (retest, dose inferred, filed as 0.5).
The mark [8] stands for this setting: at 50.0 µM (retest, dose inferred, filed as 5.0).

Take `CCOC(=O)/C(=N/NS(=O)(=O)c1c(C)cc(C)cc1C)c1ccco1`: the growth inhibition was -2% in assay [1] (setting [7]); 13% in assay [1] (setting [8]); 64.6% in assay [1] (at 50.0 µM); -2% in assay [2] (setting [7]); 25% in assay [2] (setting [8]); 45.5% in assay [2] (at 50.0 µM). The growth inhibition was 2% in assay [3] (setting [7]); 41% in assay [3] (setting [8]); 50.4% in assay [3] (at 50.0 µM); 0% in assay [4] (setting [7]); -4% in assay [4] (setting [8]); 38.3% in assay [4] (at 50.0 µM). Moreover, the growth inhibition was 1% in assay [5] (setting [7]); 29% in assay [5] (setting [8]); 79.8% (active) in assay [5] (at 50.0 µM); 4% in assay [6] (setting [7]); 34% in assay [6] (setting [8]); 80.7% (active) in assay [6] (at 50.0 µM).
Turning to `O=c1[nH]c2c([N+](=O)[O-])cc(Cl)cc2nc1/C=C(\O)c1ccc2ccccc2c1`, the growth inhibition in assay [1] (setting [7]) was -4%; in assay [1] (setting [8]) it was 95% (active); in assay [1] (at 50.0 µM), 74.3% (active); in assay [2] (setting [7]), 7%; in assay [2] (setting [8]), 98% (active); in assay [2] (at 50.0 µM) it was 72.9% (active). The growth inhibition was -8% in assay [3] (setting [7]); 95% (active) in assay [3] (setting [8]); 90.1% (active) in assay [3] (at 50.0 µM); 6% in assay [4] (setting [7]); 94% (active) in assay [4] (setting [8]); 49.1% in assay [4] (at 50.0 µM). In addition, the growth inhibition in assay [5] (setting [7]) is -9%; in assay [5] (setting [8]), 97% (active); in assay [5] (at 50.0 µM) it was 70% (active); in assay [6] (setting [7]) it was 25%; in assay [6] (setting [8]) it was 96% (active); in assay [6] (at 50.0 µM), 71.5% (active).
`CCCCCCCCCCCCCCC(O)C(=O)O` (stereo not given): the growth inhibition in assay [1] (setting [7]) is -6%; in assay [1] (setting [8]) it was -27%; in assay [1] (at 50.0 µM) it was 68.7%; in assay [2] (setting [7]) it was -2%; in assay [2] (setting [8]), -31%; in assay [2] (at 50.0 µM), 88.1% (active). Besides, the growth inhibition in assay [3] (setting [7]) was -7%; in assay [3] (setting [8]) it was -33%; in assay [3] (at 50.0 µM), 33%; in assay [4] (setting [7]) it was -1%; in assay [4] (setting [8]) it was -42%; in assay [4] (at 50.0 µM), 11.4%. Besides, the growth inhibition in assay [5] (setting [7]) is -1%; in assay [5] (setting [8]) it was -28%; in assay [5] (at 50.0 µM), 96.4% (active); in assay [6] (setting [7]), -2%; in assay [6] (setting [8]), -27%; in assay [6] (at 50.0 µM), 73.5% (active).
Turning to `CCS(=O)(=O)/C=C/c1ccncc1`, the growth inhibition in assay [1] (setting [7]) was -3%; in assay [1] (setting [8]) it was 11%; in assay [1] (at 50.0 µM), 24.7%; in assay [2] (setting [7]), 3%; in assay [2] (setting [8]), -1%; in assay [2] (at 50.0 µM) it was 27.9%. For the same compound, the growth inhibition is -2% in assay [3] (setting [7]); 12% in assay [3] (setting [8]); 6.4% in assay [3] (at 50.0 µM); 1% in assay [4] (setting [7]); 12% in assay [4] (setting [8]); 5.85% in assay [4] (at 50.0 µM). The growth inhibition in assay [5] (setting [7]) was -2%; in assay [5] (setting [8]), 2%; in assay [5] (at 50.0 µM) it was 7.9%; in assay [6] (setting [7]), 11%; in assay [6] (setting [8]), 11%; in assay [6] (at 50.0 µM), 20.3%.
In the case of `CC(C)=CCC(OC(=O)CC(C)C)C1=CC(=O)c2c(O)ccc(O)c2C1=O` (stereo not given), the growth inhibition in assay [1] (setting [7]) was -1%; in assay [1] (setting [8]) it was 99% (active); in assay [1] (at 50.0 µM), 87.3% (active); in assay [2] (setting [7]), 1%; in assay [2] (setting [8]) it was 99% (active); in assay [2] (at 50.0 µM) it was 89.2% (active). Besides, the growth inhibition in assay [3] (setting [7]) is 1%; in assay [3] (setting [8]), 99% (active); in assay [3] (at 50.0 µM), 89.7% (active); in assay [4] (setting [7]) it was -17%; in assay [4] (setting [8]) it was 99% (active); in assay [4] (at 50.0 µM) it was 82.2% (active). The growth inhibition in assay [5] (setting [7]) was 2%; in assay [5] (setting [8]) it was 99% (active); in assay [5] (at 50.0 µM), 86% (active); in assay [6] (setting [7]), 1%; in assay [6] (setting [8]), 99% (active); in assay [6] (at 50.0 µM) it was 87.4% (active).
On to `O=[N+]([O-])/C=C/c1ccco1`, for which the growth inhibition in assay [1] (setting [7]) was 59%; in assay [1] (setting [8]), 99% (active); in assay [1] (at 50.0 µM), 99.5% (active); in assay [2] (setting [7]), 9%; in assay [2] (setting [8]) it was 100% (active); in assay [2] (at 50.0 µM) it was 99.3% (active). Also, the growth inhibition was 16% in assay [3] (setting [7]); 100% (active) in assay [3] (setting [8]); 88.8% (active) in assay [3] (at 50.0 µM); 8% in assay [4] (setting [7]); 99% (active) in assay [4] (setting [8]); 98.5% (active) in assay [4] (at 50.0 µM). The growth inhibition is 3% in assay [5] (setting [7]); 99% (active) in assay [5] (setting [8]); 98.9% (active) in assay [5] (at 50.0 µM); 22% in assay [6] (setting [7]); 99% (active) in assay [6] (setting [8]); 98.9% (active) in assay [6] (at 50.0 µM).
Regarding `C[Si](C)(C)CC(c1ccccc1)C(O)c1ccccc1` (stereo not given), the growth inhibition was -7% in assay [1] (setting [7]); 96% (active) in assay [1] (setting [8]); 98.5% (active) in assay [1] (at 50.0 µM); -4% in assay [2] (setting [7]); 98% (active) in assay [2] (setting [8]); 97.8% (active) in assay [2] (at 50.0 µM). Moreover, the growth inhibition in assay [3] (setting [7]) is -3%; in assay [3] (setting [8]), 98% (active); in assay [3] (at 50.0 µM), 98% (active); in assay [4] (setting [7]), 0%; in assay [4] (setting [8]), 97% (active); in assay [4] (at 50.0 µM) it was 93.9% (active). In addition, the growth inhibition in assay [5] (setting [7]) was 0%; in assay [5] (setting [8]), 98% (active); in assay [5] (at 50.0 µM) it was 98.7% (active); in assay [6] (setting [7]), 1%; in assay [6] (setting [8]), 98% (active); in assay [6] (at 50.0 µM), 98.8% (active).
Turning to `Nc1ccc2c(c1)CN1C(=O)c3ccccc3C1=N2`, the growth inhibition was 24% in assay [1] (setting [7]); 54% in assay [1] (setting [8]); 67.3% in assay [1] (at 50.0 µM); 8% in assay [2] (setting [7]); 22% in assay [2] (setting [8]); 34.6% in assay [2] (at 50.0 µM). Besides, the growth inhibition in assay [3] (setting [7]) is -3%; in assay [3] (setting [8]), 12%; in assay [3] (at 50.0 µM), 5.55%; in assay [4] (setting [7]), 23%; in assay [4] (setting [8]), 18%; in assay [4] (at 50.0 µM), 36.6%. For the same compound, the growth inhibition was 3% in assay [5] (setting [7]); 19% in assay [5] (setting [8]); 22.4% in assay [5] (at 50.0 µM); 11% in assay [6] (setting [7]); 19% in assay [6] (setting [8]); 46% in assay [6] (at 50.0 µM).
As to `CC(C(=O)N1C(=O)N(C(=O)C(C)C(O)c2ccccc2)C(c2ccccc2)C1c1ccccc1)C(O)c1ccccc1` (stereo not given), the growth inhibition was 3% in assay [1] (setting [7]); 91% (active) in assay [1] (setting [8]); 89.2% (active) in assay [1] (at 50.0 µM); -10% in assay [2] (setting [7]); 92% (active) in assay [2] (setting [8]); 91.5% (active) in assay [2] (at 50.0 µM). The growth inhibition in assay [3] (setting [7]) is -9%; in assay [3] (setting [8]), 91% (active); in assay [3] (at 50.0 µM), 91.9% (active); in assay [4] (setting [7]), 29%; in assay [4] (setting [8]), 89% (active); in assay [4] (at 50.0 µM), 90.1% (active). Besides, the growth inhibition in assay [5] (setting [7]) is -18%; in assay [5] (setting [8]) it was 96% (active); in assay [5] (at 50.0 µM), 88.2% (active); in assay [6] (setting [7]), 23%; in assay [6] (setting [8]) it was 91% (active); in assay [6] (at 50.0 µM) it was 91.3% (active).
In the case of `CN(C)c1ccc(C(c2cc3c(cc2O)OCO3)N2CCCC2)cc1` (stereo not given), the growth inhibition is 7% in assay [1] (setting [7]); 99% (active) in assay [1] (setting [8]); 99.2% (active) in assay [1] (at 50.0 µM); 15% in assay [2] (setting [7]); 99% (active) in assay [2] (setting [8]); 99.4% (active) in assay [2] (at 50.0 µM). For the same compound, the growth inhibition is -3% in assay [3] (setting [7]); 99% (active) in assay [3] (setting [8]); 99.2% (active) in assay [3] (at 50.0 µM); -3% in assay [4] (setting [7]); 99% (active) in assay [4] (setting [8]); 99.1% (active) in assay [4] (at 50.0 µM). For the same compound, the growth inhibition is 0% in assay [5] (setting [7]); 99% (active) in assay [5] (setting [8]); 99.4% (active) in assay [5] (at 50.0 µM); -7% in assay [6] (setting [7]); 99% (active) in assay [6] (setting [8]); 99.2% (active) in assay [6] (at 50.0 µM).
